From PubChem BioAssay (Tox21) come the findings set out here.

Test [1] in a line: qHTS assay to identify small molecule antagonists of the estrogen related receptor (ERR) signaling pathway from Tox21 library - cell viability counter screen (AID 1224834). Note: nearly all actives have a fitted effect of over 30% in size. Summed up:
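Viability readout (CellTiter-Fluor fluorescence, 30 min at 37 C) multiplexed with the ERR assay; cells treated 17.5 h at 37 C with compounds delivered in DMSO.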
On the technique in general: Quantitative high-throughput screening tests each substance at several concentrations.

The target of test [2] is Luciferin 4-monooxygenase (Photinus pyralis) (UniProt P08659). The test is described as follows: qHTS assay to identify small molecule inhibitors of firefly luciferase (AID 1224835). Note: nearly all actives have a fitted effect of over 25% in size. Summed up:
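Biochemical qHTS: compounds run as interplate titrations against purified firefly enzyme, with D-luciferin and ATP each at its KM concentration. Light output recorded by CCD imaging.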

The nature of test [3]: qHTS assay to identify small molecule agonists of the constitutive androstane receptor (CAR) signaling pathway - cell viability counter screen (AID 1224836). Note: nearly all actives have a fitted effect of over 45% in size. Summed up:
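HepG2-CYP2B6-hCAR, 2500 cells/well, 4 h pre-incubation; cpd 15 conc + PK11195 0.75 uM final; 23 h, 37 C/5% CO2; CellTiter-Fluor, fluorescence.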

Test [4] is described as follows: qHTS assay to identify small molecule antagonists of the constitutive androstane receptor (CAR) signaling pathway - cell viability counter screen (AID 1224837). Note: nearly all actives have a fitted effect of over 45% in size. Summed up: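 Fluorescence from CellTiter-Fluor served as the viability signal. Human hepatoma HepG2 cells stably bearing hCAR and CYP2B6-2.2kb received compound plus CITCO (50 nM final) for 23 hr.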
Test [5] has as its target Nuclear receptor subfamily 1 group I member 3 (Homo sapiens) (UniProt Q14994). The test can be described thus: qHTS assay to identify small molecule antagonists of the constitutive androstane receptor (CAR) signaling pathway (AID 1224838).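 Note: HepG2 cells stably expressing hCAR with CYP2B6 luciferase reporter stimulated by CITCO; nearly all actives have a fitted effect of over 40% in size.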 Summed up: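 Quantitative HTS in double-stable HepG2-CYP2B6-hCAR cells. After 4 h plating, cells get compound (15 concentrations) and CITCO at 50 nM final, incubate 24 h at 37 C, then ONE-Glo luminescence is read.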

Test [6] has the same target. The test is described as follows: qHTS assay to identify small molecule agonists of the constitutive androstane receptor (CAR) signaling pathway (AID 1224839).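 For activation: HepG2 cells stably carrying human CAR and a CYP2B6 luciferase reporter.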 Note: nearly all actives have a fitted effect of over 15% in size. Note: potency is the fitted concentration of half-maximal effect. Summed up: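 HepG2-CYP2B6-hCAR cells, 2500/well, 4 h pre-incubation; compounds 15 conc.; PK11195 0.75 uM final; 24 h, 37 C/5% CO2; ONE-Glo luciferase read.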
Test [7] can be described thus: qHTS assay to identify small molecule antagonists of the estrogen related receptor signaling pathway with the pleiotropic PPARgamma coactivator (PGC) from Tox21 10K library - cell viability counter screen (AID 1224840; active = well fitted cell-killing curve with a large enough effect in the repeat runs, not every such curve was filed as active; note: nearly all actives have a fitted effect of over 40% in size). Summed up: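 Compounds in DMSO, alongside positive and negative controls, were pinned onto PGC/ERR cells (2,000 per well). Exposure lasted 17.5 hours at 37 C, followed by a 30-minute CellTiter-Fluor incubation and fluorescence reading.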

Test [8] can be described thus: qHTS assay to identify small molecule antagonists of the estrogen related receptor signaling pathway with the pleiotropic PPARgamma coactivator (PGC) from Tox21 10K library (AID 1224841; call rule not given here; note: actives are mostly falling curves and most rising ones were filed inactive; nearly all actives have a fitted effect of over 50% in size). In outline: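 Compound exposure ran 18 hours at 37 C in PGC/ERR cells (2,000/well) that had first rested 6 hours in a 37 C/5% CO2 incubator. Luciferase activity was then detected with One-Glo after a 30-minute room-temperature step.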

Test [9] is described as follows: qHTS assay to identify small molecule agonists of the estrogen related receptor signaling pathway with the pleiotropic PPARgamma coactivator (PGC) from Tox21 10K library (AID 1224842). Note: nearly all actives have a fitted effect of over 15% in size. Summed up: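 PGC/ERR reporter cell line, 2,000 cells per well, incubated 6 h at 37 C before 23 nL compound in DMSO was added. After 18 h at 37 C, One-Glo luminescence read following 30 min at room temperature.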

For test [10], the target named is Thyrotropin receptor (Homo sapiens) (UniProt P16473). The test is described as follows: qHTS assay to identify small molecule agonists of the thyroid stimulating hormone receptor (TSHR) signaling pathway (AID 1224843; calls by dose curve; note: nearly all actives have a fitted effect of over 45% in size). In outline: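 Steps: seed 800 TSHR-HEK293 cells per well; add test compound and hold 30 min at ambient temperature; dispense cAMP-d2 then anti-cAMP cryptate; incubate 1 h at ambient; measure fluorescence intensity.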
Sequence of Thyrotropin receptor (Homo sapiens) (P16473 whole entry, looked up): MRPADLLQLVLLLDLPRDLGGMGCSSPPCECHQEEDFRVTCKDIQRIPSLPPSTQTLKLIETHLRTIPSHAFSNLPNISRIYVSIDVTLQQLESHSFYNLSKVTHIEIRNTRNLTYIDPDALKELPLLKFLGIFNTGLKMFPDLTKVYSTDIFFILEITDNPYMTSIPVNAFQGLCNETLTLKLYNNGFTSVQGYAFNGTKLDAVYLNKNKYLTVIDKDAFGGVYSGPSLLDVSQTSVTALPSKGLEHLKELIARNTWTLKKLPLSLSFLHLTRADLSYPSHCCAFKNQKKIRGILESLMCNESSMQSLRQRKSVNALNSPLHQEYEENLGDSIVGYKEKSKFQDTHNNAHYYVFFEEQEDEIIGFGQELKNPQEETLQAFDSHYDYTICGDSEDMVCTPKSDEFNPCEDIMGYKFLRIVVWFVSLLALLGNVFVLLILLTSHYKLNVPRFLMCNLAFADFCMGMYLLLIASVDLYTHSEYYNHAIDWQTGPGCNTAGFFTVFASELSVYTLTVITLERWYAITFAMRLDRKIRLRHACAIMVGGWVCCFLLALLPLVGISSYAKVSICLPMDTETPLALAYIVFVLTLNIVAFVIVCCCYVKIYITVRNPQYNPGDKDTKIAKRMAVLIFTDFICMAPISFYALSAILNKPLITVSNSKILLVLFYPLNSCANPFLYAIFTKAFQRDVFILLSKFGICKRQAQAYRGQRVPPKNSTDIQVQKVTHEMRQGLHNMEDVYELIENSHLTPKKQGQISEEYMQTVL

Test [11] in a line: qHTS assay to identify small molecule agonists of the hypoxia (HIF-1) signaling pathway - cell viability counter screen (AID 1224844; calls by dose curve; note: nearly all actives have a fitted effect of over 50% in size). Summed up:
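Luminescent ATP content (CellTiter-Glo, 30 min, room temperature) served as the viability measure in HRE-bla ME-180 cells exposed to compounds for 17 hrs in low-serum medium (0.5% dialyzed FBS).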

Test [12] can be described thus: qHTS assay to identify small molecule agonists of H2AX (AID 1224845; active = well fitted activation curve with a large enough effect in the signal ratio in the repeat runs, not every such curve was filed as active; the % refers to the signal ratio). Summed up: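 Wild-type CHO-K1 cells, plated overnight, exposed 3hr at 37C to 15 concentrations (0.76% DMSO final). Lysed, then HTRF anti-pH2AX (S139) cryptate and anti-H2AX-d2 antibodies, 24 hr room temperature; 665/620 nm emission read.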
Test [13] in a line: qHTS assay to identify small molecule agonists of the hypoxia (HIF-1) signaling pathway (AID 1224846; active = well fitted activation curve with a large enough effect in the signal ratio in the repeat runs, not every such curve was filed as active; the % refers to the signal ratio). Summed up: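 Measured by blue/green FRET after loading CCF4-AM: beta-lactamase expressed from a hypoxia response element in ME-180 cells. Test agents were delivered in DMSO and left 17 hrs; cells had been plated 5 hrs earlier in low-serum (0.5% dialyzed FBS) medium.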
Test [14] is described as follows: qHTS assay to identify small molecule agonists of H2AX - cell viability counter screen (AID 1224847; calls by dose curve; note: top concentration of the series differs between compounds; nearly all actives have a fitted effect of over 30% in size). Summed up: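 Cells plated first: CHO-K1, 1000 per well in 10% FBS medium, incubated overnight at 37C. Then 15-point compound titration added (final DMSO 0.76%) for 3 hr. Finally CellTiter-Glo added and luminescence read.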
Test [15] is described as follows: qHTS assay to identify small molecule antagonists of the estrogen related receptor (ERR) signaling pathway from Tox21 library (AID 1224848). Note: nearly all actives have a fitted effect of over 50% in size. Summed up:
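Luminescent reporter read-out (ONE-Glo) from NTP's ERR cell line after 18 h treatment at 37 C with DMSO-dissolved Tox21 compounds; cells pre-plated 6 h beforehand at 2,000 per well.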

The nature of test [16]: qHTS assay to identify small molecule agonists of the estrogen related receptor (ERR) signaling pathway from Tox21 library (AID 1224849; calls by dose curve; note: nearly all actives have a fitted effect of over 15% in size). To be noted: ERR reporter cell line, ONE-Glo luciferase, 18 h; at 92.4 µM (top of the series) unless noted. Summed up: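 We plated ERR reporter cells, waited 6 h, added compounds in DMSO by pin tool and incubated them 18 h at 37 C. ONE-Glo was then added and luminescence read after 30 min.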

A short description of test [17]: qHTS RealTime-Glo MT Cell Viability Assay in HepG2 cells - 24 hour (AID 1224867). Note: nearly all actives have a fitted effect of over 50% in size. Summed up:
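HepG2 suspension premixed with RealTime-Glo reagents is plated at 600 cells per well and left 5 h at 37 C/5% CO2. Compounds in DMSO then go in, and bioluminescence reflecting viable cell number is recorded over 40 h.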

Test [18] is described as follows: qHTS RealTime-Glo MT Cell Viability Assay in HEK293 cells - 32 hour (AID 1224868). In outline:
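Reads taken at 0, 8, 16, 24, 32 and 40 h from the same wells. HEK293 cells (600/well) carried RealTime-Glo reagents from seeding, with compound added after a 5 h settle at 37 C.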

Test [19] in a line: A CellTox Green Cytotoxicity Assay to monitor cytotoxicity in HEK293 cells - 0 hour (AID 1224869). Note: nearly all actives have a fitted effect of over 50% in size. Summed up:
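Each value comes from one timepoint of a single continuous run in which HEK293 cells with CellTox Green were exposed to compound for up to 40 h at 37 C, dye fluorescence rising with cell death.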

The nature of test [20]: qHTS RealTime-Glo MT Cell Viability Assay in HepG2 cells - 40 hour (AID 1224870). Note: nearly all actives have a fitted effect of over 50% in size. Summed up:
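HepG2 cells (600/well) mixed with RealTime-Glo MT reagent, settled 5 h at 37 C/5% CO2 before compound addition. Nonlytic NanoLuc luminescence from viable-cell prosubstrate reduction read repeatedly during 40 h treatment at 37 C.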

Unmarked numbers belong to inactive results. Results filed as inconclusive are left out. Activity calls are given as the source filed them. Unless noted, calls come from the whole dose curve; as a rule, active = well fitted curve in the direction sought with a large enough effect in the repeat runs; inconclusive = weak or mixed curves; inactive = no such curve, though single readings can be large; an effect the other way counts as inactive or inconclusive.
% is set by controls: 0 for no effect and ±100 for the full control effect.

Sequence of Luciferin 4-monooxygenase (Photinus pyralis) (P08659 whole entry, looked up): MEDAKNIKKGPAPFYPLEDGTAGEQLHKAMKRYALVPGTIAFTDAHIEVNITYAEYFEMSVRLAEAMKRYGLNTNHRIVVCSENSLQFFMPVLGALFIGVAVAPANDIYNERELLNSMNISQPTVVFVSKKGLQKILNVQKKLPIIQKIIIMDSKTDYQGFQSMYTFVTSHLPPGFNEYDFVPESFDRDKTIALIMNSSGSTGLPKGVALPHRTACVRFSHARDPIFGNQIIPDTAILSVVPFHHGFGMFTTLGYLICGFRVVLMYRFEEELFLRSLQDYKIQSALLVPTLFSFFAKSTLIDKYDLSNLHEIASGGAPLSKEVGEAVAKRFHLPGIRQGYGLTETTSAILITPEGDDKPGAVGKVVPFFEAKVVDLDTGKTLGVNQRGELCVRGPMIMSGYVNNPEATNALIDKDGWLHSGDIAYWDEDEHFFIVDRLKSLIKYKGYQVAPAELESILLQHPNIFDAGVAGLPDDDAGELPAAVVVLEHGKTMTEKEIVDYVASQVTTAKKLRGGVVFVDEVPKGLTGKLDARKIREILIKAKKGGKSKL
Sequence of Nuclear receptor subfamily 1 group I member 3 (Homo sapiens) (Q14994 whole entry, looked up): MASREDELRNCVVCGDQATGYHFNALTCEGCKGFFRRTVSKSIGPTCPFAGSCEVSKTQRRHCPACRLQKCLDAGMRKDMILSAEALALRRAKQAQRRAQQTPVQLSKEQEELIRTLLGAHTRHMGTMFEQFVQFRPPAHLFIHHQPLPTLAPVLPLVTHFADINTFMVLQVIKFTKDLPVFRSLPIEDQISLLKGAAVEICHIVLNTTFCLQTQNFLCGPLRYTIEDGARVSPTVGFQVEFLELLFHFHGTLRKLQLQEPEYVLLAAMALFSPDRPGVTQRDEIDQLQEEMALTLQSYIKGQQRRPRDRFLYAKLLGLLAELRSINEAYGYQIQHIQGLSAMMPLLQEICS

In the case of `CC(=O)CCc1ccc2c(c1)OCO2`, the Potency result in test [1], in test [2], in [3], in test [4], in test [5] and in test [6] was “inactive” throughout. For the same molecule, the Potency entry in [7], in test [8], in [10], in test [11], in test [12] and in test [14] was “inactive” throughout. The Potency result in test [15], in test [17], in test [18], in [19] and in [20] was “inactive” in each case. Further, the result in [9] and in test [13] was inactive. The activity change, positive = activation in [16] is -0.0233%.

With `COP(N)(=S)Oc1ccccc1C(=O)OC(C)C` (configuration not stated), the Potency result in test [1], in test [2], in [3], in test [4], in test [5] and in test [7] was “inactive” throughout. The Potency result in test [10], in [11], in test [12], in test [14], in [17] and in test [18] was “inactive” each time. For the same molecule, the Potency entry in test [19] and in test [20] was “inactive” throughout. In addition, the Potency in [6] is 30.6 µM (active). In addition, the result in [13] was inactive.

Consider `O=NN1CCN(N=O)CC1`, for which the Potency entry in test [1], in test [2], in [3], in test [4], in test [5] and in test [6] was “inactive” each time. The Potency entry in test [7], in test [8], in [10], in test [11], in test [12] and in [14] was “inactive” in each case. Also, the Potency entry in test [17], in test [18], in test [19] and in test [20] was “inactive” each time. In addition, the call in test [9] and in test [13] was inactive. For the same molecule, in test [16], the activity change, positive = activation was 3%.

As to `COc1cc(OC)nc(NC(=O)NS(=O)(=O)c2ncccc2OCC(F)(F)F)n1`, the Potency result in test [1], in test [2], in test [3], in [4], in test [5] and in [6] was “inactive” each time. Also, the Potency entry in [7], in [8], in test [10], in test [11], in [12] and in [14] was “inactive” in each case. For the same molecule, the Potency result in test [15], in test [17], in [18], in [19] and in [20] was “inactive” throughout. Further, the result in [9] and in test [13] was inactive. Further, the activity change, positive = activation in [16] is 9.4%.

In the case of `ClCC(Cl)Cl`, the Potency entry in test [1], in test [2], in [3], in test [4], in test [5] and in [6] was “inactive” throughout. Besides, the Potency result in test [7], in [10], in test [11], in [12], in test [14] and in [17] was “inactive” throughout. Also, the Potency entry in [18], in [19] and in [20] was “inactive” throughout. In [13], the outcome was inactive.

For `ClCCOCOCCCl`, the Potency entry in [1], in test [2], in test [3], in test [4], in test [5] and in [6] was “inactive” throughout. The Potency result in [7], in test [8], in [10], in [11], in test [12] and in test [14] was “inactive” throughout. For the same molecule, the Potency entry in test [17], in test [18] and in test [20] was “inactive” in each case. Besides, the result in test [9] and in test [13] was inactive. The activity change, positive = activation in test [16] is -2.74%.

Turning to `NC(=S)C(N)=S`, the Potency result in test [1], in test [2], in test [3], in [4], in [5] and in test [6] was “inactive” each time. The Potency result in [7], in test [11], in test [12], in test [14], in [17] and in [18] was “inactive” throughout. Moreover, the Potency entry in [19] and in test [20] was “inactive” in each case. Moreover, the result in [9] and in test [13] was inactive. The activity change, positive = activation in [16] was -20.6%.

For `c1ccc(N2CCNCC2)cc1`, the Potency result in [1], in test [2], in test [3], in test [4], in test [5] and in test [6] was “inactive” throughout. Moreover, the Potency result in test [7], in test [10], in test [11], in test [12], in [14] and in test [17] was “inactive” each time. Moreover, the Potency result in test [18], in [19] and in test [20] was “inactive” throughout. Besides, the outcome in test [13] was inactive.
